One assay can be described thus: qHTS profiling for inhibitors of Plasmodium falciparum (DD2) proliferation (AID 743323). The settings on record: lower = more inhibition; at 28.7 µM (top of the series) unless noted. The method in brief:
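SYBR Green fluorescence (ex 485, em 535 nm) of lysed cultures gives parasite DNA content; wells normalized to artemisinin (0.29 uM) and DMSO controls. Infected red cells: 0.3% parasitemia, 2.5% hematocrit, 72 h, 37 C.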
Background: In qHTS, concentration-response curves come from the screen itself.
As to `CCCCCCCCCCCCCC(=O)N[C@H](CO)[C@H](O)c1ccc([N+](=O)[O-])cc1`, the activity, percent of control amounted to 82.3%.

Regarding `Cc1nn(Cc2ccccc2Cl)c(C)c1CN(C)CC(O)COc1ccc(Cl)cc1` (stereo not given), the activity, percent of control turned out to be 18.1%.

`COc1cc2nccc(Oc3ccc(NC(=O)Nc4cc(C)on4)c(Cl)c3)c2cc1OC`: the activity, percent of control was found to be 62%.

In the case of `Nc1ccc(-c2ccc3ncc4ccc(=O)n(-c5cccc(C(F)(F)F)c5)c4c3c2)cn1`, the activity, percent of control was -0.278%.

For the molecule `COc1cc([C@@H]2c3cc4c(cc3[C@@H](O[C@@H]3O[C@@H]5CO[C@@H](C)O[C@@H]5[C@H](O)[C@@H]3O)[C@H]3COC(=O)[C@H]23)OCO4)cc(OC)c1O`, the activity, percent of control was 47.3% [at 9.63 µM].

The next assay is described as follows: qHTS profiling for inhibitors of Plasmodium falciparum (HB3) proliferation (AID 743324).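 Also: 100% = DMSO vehicle wells and 0% = artemisinin-treated control wells.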 The note with it: Plasmodium falciparum HB3 blood-stage proliferation; at 28.7 µM (top of the series) unless noted. The gist of the method: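 P. falciparum HB3 grown in erythrocytes (0.3% parasitemia, 2.5% hematocrit final) with compound for 72 h at 37 C, 5% CO2. Parasite DNA detected by SYBR Green after saponin/triton lysis overnight; normalized to 0.29 uM artemisinin and DMSO.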
`CCCCCCCCCCCCCC(=O)N[C@H](CO)[C@H](O)c1ccc([N+](=O)[O-])cc1`: the remaining proliferation (% of control), lower = more inhibition came to 73.2%.

For `Cc1nn(Cc2ccccc2Cl)c(C)c1CN(C)CC(O)COc1ccc(Cl)cc1` (stereo not given), the remaining proliferation (% of control), lower = more inhibition came out at 8.74%.

On to `COc1cc2nccc(Oc3ccc(NC(=O)Nc4cc(C)on4)c(Cl)c3)c2cc1OC`, for which the remaining proliferation (% of control), lower = more inhibition turned out to be 11.5%.

For `Nc1ccc(-c2ccc3ncc4ccc(=O)n(-c5cccc(C(F)(F)F)c5)c4c3c2)cn1`, the remaining proliferation (% of control), lower = more inhibition was -1.3%.

With `COc1cc([C@@H]2c3cc4c(cc3[C@@H](O[C@@H]3O[C@@H]5CO[C@@H](C)O[C@@H]5[C@H](O)[C@@H]3O)[C@H]3COC(=O)[C@H]23)OCO4)cc(OC)c1O`, the remaining proliferation (% of control), lower = more inhibition worked out at 11.4% [at 9.63 µM].

The nature of the next assay: qHTS profiling of the MIPE4 collection as inhibitors of Plasmodium falciparum (3D7) proliferation (AID 743344).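 Also: scaled between DMSO vehicle wells and 0.29 µM artemisinin as full inhibition.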 The settings on record: P. falciparum 3D7 in erythrocytes, SYBR Green DNA fluorescence, 72 h; at 28.5 µM (top of the series) unless noted. The method in brief:
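Erythrocytes infected with P. falciparum (0.3% parasitemia, 2.5% hematocrit) incubated with compounds 72 h at 37 C, 5% CO2. Lysis with saponin/Triton buffer containing SYBR Green I, overnight at room temperature in the dark; DNA fluorescence (485/535 nm) normalised to 0.29 uM artemisinin and DMSO.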
Molecule `C[C@@H]1C[C@H]2[C@@H]3CCC4=CC(=O)C=C[C@]4(C)[C@@]3(F)[C@@H](O)C[C@]2(C)[C@@]1(O)C(=O)CO` showed a parasite growth, % of DMSO control of 55.8%.

`N#Cc1c(N(CC(=O)O)CC(=O)O)sc(C(=O)O)c1CC(=O)O` yielded a parasite growth, % of DMSO control of 86.7%.

The molecule `CCCCCCCCCCCCCC(=O)N[C@H](CO)[C@H](O)c1ccc([N+](=O)[O-])cc1` gave a parasite growth, % of DMSO control of 55.9%.

`C=C1c2cccc(O)c2C(O)=C2C(=O)[C@@]3(O)C(O)=C(C(N)=O)C(=O)[C@@H](N(C)C)[C@@H]3[C@@H](O)[C@H]12` came in with a parasite growth, % of DMSO control of 23.7%.

Take `CCC(=C(CC)c1ccc(O)cc1)c1ccc(O)cc1`: the parasite growth, % of DMSO control was 57.2%.

For the molecule `CN1CCc2c(n(Cc3ccc(C(=O)NO)cc3)c3ccccc23)C1`, the parasite growth, % of DMSO control came to 5.97%.

Molecule `Cc1[nH]c(C=C2C(=O)Nc3ccc(S(=O)(=O)N(C)c4cccc(Cl)c4)cc32)c(C)c1C(=O)N1CCN(C)CC1` registered a parasite growth, % of DMSO control of 7.33%.

Molecule `CC(=O)OCC(=O)[C@@]12OC(C)(C)O[C@H]1C[C@H]1[C@@H]3C[C@H](F)C4=CC(=O)C=C[C@]4(C)[C@@]3(F)[C@@H](O)C[C@@]12C` came in with a parasite growth, % of DMSO control of 51.9%.

In turn, `CN(C)c1ccc(-c2nc3ncc(Cl)c(N4CCN(CC(=O)Nc5nccs5)CC4)c3[nH]2)cc1` came in with a parasite growth, % of DMSO control of 6.94%.

As for `CCCCC(F)(F)[C@@]1(O)CC[C@H]2[C@H](CC(=O)[C@@H]2CCCCCCC(=O)O)O1`, the parasite growth, % of DMSO control stood at 77.3%.

In the case of `CC(C)CN(C[C@H](O)[C@H](Cc1ccccc1)NC(=O)O[C@H]1CCOC1)S(=O)(=O)c1ccc(N)cc1`, the parasite growth, % of DMSO control came to 6.57%.

Molecule `COc1cc(Cl)cn2c(-c3cccc(NC4CNC4)n3)cnc12` registered a parasite growth, % of DMSO control of 39.6%.

`Cc1cc2nc3c(=O)[nH]c(=O)nc-3n(CC(O)C(O)C(O)CO)c2cc1C` (stereo not given) came in with a parasite growth, % of DMSO control of 21.3%.

Consider `CC(NCCc1ccc(O)cc1)C(O)c1ccc(O)cc1` (stereo not given), for which the parasite growth, % of DMSO control stood at 85%.

In turn, `CCCC1OC2C[C@@H]3[C@H]4CCC5=CC(=O)C=C[C@]5(C)[C@H]4C(O)C[C@]3(C)[C@]2(C(=O)CO)O1` (stereo not given in full) gave a parasite growth, % of DMSO control of 11.7%.

Turning to `Nc1ncnc2c1ncn2[C@@H]1O[C@H](CO)[C@@H](O)[C@@H]1O`, the parasite growth, % of DMSO control came to 6.49%.

For the molecule `C#CCN(C)CC1=Cc2ccccc2Oc2ccccc21`, the parasite growth, % of DMSO control stood at 51.9%.

For `O=C(c1ccc(C(=O)N2CCC(N3CCCC3)CC2)c(Nc2ccccc2)c1)N1CCC(N2CCCC2)CC1`, the parasite growth, % of DMSO control amounted to 80.6%.

For `Cc1nn(Cc2ccccc2Cl)c(C)c1CN(C)CC(O)COc1ccc(Cl)cc1` (stereo not given), the parasite growth, % of DMSO control turned out to be 9.8%.

Regarding `CC(C)c1onc(-c2c(Cl)cccc2Cl)c1COc1ccc(C=Cc2cccc(C(=O)O)c2)c(Cl)c1`, the parasite growth, % of DMSO control is 60.6%.

In turn, `CC1(C)C(N(O)C(=O)Nc2ccc(Cl)cc2)N(c2ccc(Cl)cc2)C(=O)N1CC(=O)NN=CC=Cc1ccc([N+](=O)[O-])o1` (stereo not given) returned a parasite growth, % of DMSO control of 5.05%.

For `COc1cc2nccc(Oc3ccc(NC(=O)Nc4cc(C)on4)c(Cl)c3)c2cc1OC`, the parasite growth, % of DMSO control came out at 7.24%.

`COc1c(C)c2c(c(O)c1CC=C(C)CCC(=O)O)C(=O)OC2` yielded a parasite growth, % of DMSO control of 15.7%.

`CC(C)=CCCC(C)=CCCC(C)=CCCC(C)=CCCC(C)=CCCC(C)=CCCC(C)=CCCC(C)=CCCC(C)=CCO` had a parasite growth, % of DMSO control of 95.7%.

As for `C[C@H]1[C@H](O)O[C@@H]2O[C@@]3(C)CC[C@@H]4[C@H](C)CC[C@@H]1[C@@]24OO3`, the parasite growth, % of DMSO control amounted to 18.9%.
